# Data published in PubChem BioAssay (EPA / NIEHS).
# Where “and” joins values, the source holds several entries; their conditions need not be identical. Equal entries are not always repeated. Results filed as inconclusive are left out. A structure can be active in one record and inactive in another. Calls of active or inactive are those of the source. The calls were made as follows, unless noted: active = hit-call score of the fitted dose curve at least 0.9, where 1 is the maximum; inactive = score below 0.9.
# Key:
# [1] = read-out: Nuclear factor erythroid 2-related factor 2 (Homo sapiens) (UniProt Q16236); assay: LTEA_HepaRG_NFE2L2: Life Technologies and Expression Analysis (LTEA) Assay for Nuclear factor erythroid 2-related factor 2 (NFE2L2) Transcription Factor using HepaRG (AID 2283527); details: mRNA level, 48 h; actives raise or lower the signal;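 also: TaqMan qRT-PCR transcript level normalised to ACTB GAPDH and POLR2A housekeeping genes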
# Outline: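 HepaRG, 48 h dosing, 8-pt half-log series from 100 uM in 0.5% DMSO, duplicates. Read-out: NFE2L2 mRNA by qRT-PCR (ACTB/GAPDH/POLR2A normalization). Bidirectional curve fit vs DMSO baseline.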
# [2] = read-out: succinate dehydrogenase complex iron sulfur subunit B (SDHB), SDHB (gene 6390); assay: LTEA_HepaRG_SDHB: Life Technologies and Expression Analysis (LTEA) Assay for succinate dehydrogenase complex iron sulfur subunit B (SDHB) using HepaRG (AID 2283528); details: mRNA level, 48 h; actives raise or lower the signal
# Outline: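 Readout is SDHB transcript level by qRT-PCR, normalised to three housekeeping genes and fitted bidirectionally against 0.5% DMSO vehicle. Human HepaRG cells were treated for 48 h at up to 100 uM.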
# [3] = read-out: Signal transducer and activator of transcription 3 (Homo sapiens) (UniProt P40763); assay: LTEA_HepaRG_STAT3: Life Technologies and Expression Analysis (LTEA) Assay for Signal transducer and activator of transcription (STAT3) using HepaRG (AID 2283529); details: mRNA level, 48 h; actives raise or lower the signal
# Outline: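 HepaRG, 48 h exposure, 8-pt half-log series (top 100 uM), 0.5% DMSO vehicle, duplicates. Readout: STAT3 transcript by Fluidigm qRT-PCR, housekeeping-normalized; bidirectional fit vs DMSO baseline.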
# [4] = read-out: solute carrier (SLCO1B1), SLCO1B1 (gene 10599); assay: LTEA_HepaRG_SLCO1B1: Life Technologies and Expression Analysis (LTEA) Assay for solute carrier (SLCO1B1) using HepaRG (AID 2283530); details: mRNA level, 48 h; actives raise or lower the signal
# Outline: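 Gain or loss of SLCO1B1 mRNA is fitted against the 0.5% DMSO vehicle in human HepaRG liver cells treated 48 h at up to 100 uM in half-log steps. Expression comes from qRT-PCR normalized to endogenous controls.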
# [5] = read-out: sulfotransferase 2A1 (SULT2A1), SULT2A1 (gene 6822); assay: LTEA_HepaRG_SULT2A1: Life Technologies and Expression Analysis (LTEA) Assay for sulfotransferase 2A1 (SULT2A1) using HepaRG (AID 2283531); details: mRNA level, 48 h; actives raise or lower the signal
# Outline: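 Cells were plated and cultured 48 h, switched to serum-free induction medium, then dosed in duplicate for 48 h (8 concentrations, max 100 uM). RNA was isolated and SULT2A1 expression measured by qRT-PCR; gain or loss of signal fitted relative to DMSO.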
# [6] = read-out: Transforming Growth Factor (TGFA), TGFA (gene 7039); assay: LTEA_HepaRG_TGFA: Life Technologies and Expression Analysis (LTEA) Assay for Transforming Growth Factor (TGFA) using HepaRG (AID 2283532); details: mRNA level, 48 h; actives raise or lower the signal
# Outline: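 qRT-PCR read-out of TGFA transcript, normalized to three housekeeping genes, fitted bidirectionally against 0.5% DMSO baseline. Human HepaRG cultures received chemicals for 48 h at eight half-log concentrations, top 100 uM.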
# [7] = read-out: Transforming Growth Factor (TGFB1), TGFB1 (gene 7040); assay: LTEA_HepaRG_TGFB1: Life Technologies and Expression Analysis (LTEA) Assay for Transforming Growth Factor (TGFB1) Transporter using HepaRG (AID 2283533); details: mRNA level, 48 h; actives raise or lower the signal
# Outline: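 Expression change of TGFB1 in human HepaRG cells is measured after a 48 h chemical exposure, up to 100 uM in 0.5% DMSO vehicle. Curves are fitted in both directions relative to the DMSO baseline.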
# [8] = read-out: Tumor necrosis factor receptor 1 (TNFRSF1A), TNFRSF1A (gene 7132); assay: LTEA_HepaRG_TNFRSF1A: Life Technologies and Expression Analysis (LTEA) Assay for Tumor necrosis factor receptor 1 (TNFRSF1A) using HepaRG (AID 2283535); details: mRNA level, 48 h; actives raise or lower the signal
# Outline: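 Expression of TNFRSF1A in human HepaRG liver cells was measured by qRT-PCR 48 h after chemical dosing (maximum 100 uM). Bidirectional curve fitting used 0.5% DMSO as baseline.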
# [9] = read-out: Thyroid Hormone Responsive (THRSP), THRSP (gene 7069); assay: LTEA_HepaRG_THRSP: Life Technologies and Expression Analysis (LTEA) Assay for Thyroid Hormone Responsive (THRSP) using HepaRG (AID 2283536); details: mRNA level, 48 h; actives raise or lower the signal
# Outline: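 qRT-PCR read-out (Fluidigm TaqMan), housekeeping-normalized (ACTB/GAPDH/POLR2A). HepaRG, 48 h chemical exposure, 8-pt half-log series from 100 uM in 0.5% DMSO, duplicates. Bidirectional curve fit vs 0.5% DMSO baseline.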
# [10] = read-out: Cellular tumor antigen p53 (Homo sapiens) (UniProt P04637); assay: LTEA_HepaRG_TP53: Life Technologies and Expression Analysis (LTEA) Assay for Tumor Protein P53 (TP53) using HepaRG (AID 2283537); details: mRNA level, 48 h; actives raise or lower the signal
# Outline: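 Read-out is TP53 transcript level by microfluidic qRT-PCR, normalised to three housekeeping genes and fitted bidirectionally against DMSO. Human HepaRG cells received compounds for 48 h, highest concentration 100 uM.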
# [11] = read-out: UDP glucuronosyltransferase (UGT1A1), UGT1A1 (gene 54658); assay: LTEA_HepaRG_UGT1A1: Life Technologies and Expression Analysis (LTEA) Assay for UDP glucuronosyltransferase (UGT1A1) using HepaRG (AID 2283538); details: mRNA level, 48 h; actives raise or lower the signal
# Outline: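 Cells are plated, cultured 48 h, switched to serum-free induction medium, then dosed 48 h at eight concentrations (max 100 uM, 0.5% DMSO). RNA is isolated and UGT1A1 expression measured by qRT-PCR; changes versus DMSO are fitted in both directions.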
# [12] = read-out: UDP glucuronosyltransferase (UGT1A6), UGT1A6 (gene 54578); assay: LTEA_HepaRG_UGT1A6: Life Technologies and Expression Analysis (LTEA) Assay for UDP glucuronosyltransferase (UGT1A6) using HepaRG (AID 2283539); details: mRNA level, 48 h; actives raise or lower the signal
# Outline: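 Endpoint is UGT1A6 transcript induction or loss in a human liver cell line, quantified by TaqMan qRT-PCR 48 h after dosing. Concentrations ran from 100 uM downward in half-log steps in 0.5% DMSO; activity was fitted in both directions versus vehicle.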
# [13] = read-out: X-box binding protein 1 (XBP1), XBP1 (gene 7494); assay: LTEA_HepaRG_XBP1: Life Technologies and Expression Analysis (LTEA) Assay for X-box binding protein 1 (XBP1) using HepaRG (AID 2283540); details: mRNA level, 48 h; actives raise or lower the signal
# Outline: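 Human HepaRG monolayers receive test chemical for 48 h across an eight-point half-log series starting at 100 uM. XBP1 mRNA gain or loss is scored against DMSO by qRT-PCR.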
# [14] = LTEA_HepaRG_LDH_cytotoxicity: Cytotoxicity Assessment in the Life Technologies and Expression Analysis (LTEA) Assay (AID 2283563; active = hit-call score of the fitted dose curve at least 0.9, where 1 is the maximum)
# Outline: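 Human HepaRG hepatic cells are treated with test chemicals for 48 h at up to 100 uM in 0.5% DMSO. Cytotoxicity is scored from medium LDH against the vehicle control.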
# [15] = ATG_XTT_Cytotoxicity: Cytotoxicity Assessment in the Attagene TRANS-FACTORIAL HepG2 Assay (AID 2283584; active = hit-call score of the fitted dose curve at least 0.9, where 1 is the maximum)
# Outline: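 Transfect HepG2 with GAL4-UAS reporter units, dose compound, incubate 24 h, then measure viable cell number by XTT. Fit concentration response against DMSO baseline.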
# [16] = TOX21_p53_BLA_p2_viability: Viability Assessment in the Tox21 HCT-116 p53 Agonism Beta-lactamase Assay, Phase 2 (AID 2283591; active = hit-call score of the fitted dose curve at least 0.9, where 1 is the maximum;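 also: compound exposure lasted 16 h at 37 °C; actives lower the ATP signal meaning cytotoxicity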)
# Outline: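 HCT116 p53-bla cells, 4000/well, dosed after 5 h plating (217-fold dilution of DMSO stocks) and incubated 16 h at 37C. Viability taken as cellular ATP by CellTiter-Glo luminescence after 30 min RT; signal loss marks cytotoxicity.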
# [17] = TOX21_p53_BLA_p3_viability: Viability Assessment in the Tox21 HCT-116 p53 Agonism Beta-lactamase Assay, Phase 3 (AID 2283593; active = hit-call score of the fitted dose curve at least 0.9, where 1 is the maximum;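 also: cells exposed to compound for 16 h before reading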)
# Outline: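 HCT116 cells, 4000/well, dosed 5 h after plating by pin transfer (217-fold dilution from DMSO stock) and incubated 16 h at 37C, 5% CO2. Viability read as ATP luminescence with CellTiter-Glo after 30 min at room temperature.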
# [18] = target: Cellular tumor antigen p53 (Homo sapiens) (UniProt P04637); assay: TOX21_p53_BLA_p3_ratio: Tox21 HCT-116 p53 Agonism Beta-lactamase Assay, Ratio, Phase 3 (AID 2283596; active = hit-call score of the fitted dose curve at least 0.9, where 1 is the maximum)
# Cellular tumor antigen p53 (Homo sapiens), sequence (P04637 whole entry, looked up): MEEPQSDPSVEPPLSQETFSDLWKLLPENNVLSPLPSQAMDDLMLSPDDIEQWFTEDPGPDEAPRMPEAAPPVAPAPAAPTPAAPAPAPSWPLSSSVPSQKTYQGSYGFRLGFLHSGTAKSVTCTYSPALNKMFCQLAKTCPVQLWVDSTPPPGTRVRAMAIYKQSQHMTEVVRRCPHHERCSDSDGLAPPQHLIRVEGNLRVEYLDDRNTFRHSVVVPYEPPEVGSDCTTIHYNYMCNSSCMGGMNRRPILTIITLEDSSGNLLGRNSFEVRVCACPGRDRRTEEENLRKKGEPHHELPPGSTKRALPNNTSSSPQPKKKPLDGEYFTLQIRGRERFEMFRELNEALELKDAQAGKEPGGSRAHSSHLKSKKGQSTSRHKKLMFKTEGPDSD
# Outline: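 Cells were seeded at 4000/well, rested 5 h at 37C, then dosed with DMSO compound solutions (217-fold dilution) for 16 h. CCF4-AM substrate was loaded for 2 h at room temperature, and the 460/530 nm emission ratio was fitted for gain of signal versus DMSO.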
# TIMP1, TIMP1 (gene 7076) = assay: LTEA_HepaRG_TIMP1: Life Technologies and Expression Analysis (LTEA) Assay for TIMP1 using HepaRG (AID 2283534); details: mRNA level, 48 h; actives raise or lower the signal
# Outline: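 We dosed human liver HepaRG cultures for 48 hours with up to 100 uM test chemical and measured TIMP1 expression by qRT-PCR. Activity in either direction is fitted relative to the 0.5% DMSO vehicle.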
# [19] = target: Cellular tumor antigen p53 (Homo sapiens) (UniProt P04637); assay: TOX21_p53_BLA_p2_ratio: Tox21 HCT-116 p53 Agonism Beta-lactamase Assay, Ratio, Phase 2 (AID 2283592; active = hit-call score of the fitted dose curve at least 0.9, where 1 is the maximum)
# Outline: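 Cleaved-to-uncleaved substrate ratio (460 vs 530 nm) measured in HCT116 cells with an inducible beta-lactamase reporter linked to p53 activity. Compounds incubated 16 h at 37C before 2 h room-temperature CCF4-AM loading.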
# Signal transducer and activator of transcription 3 (Homo sapiens), sequence (P40763 whole entry, looked up): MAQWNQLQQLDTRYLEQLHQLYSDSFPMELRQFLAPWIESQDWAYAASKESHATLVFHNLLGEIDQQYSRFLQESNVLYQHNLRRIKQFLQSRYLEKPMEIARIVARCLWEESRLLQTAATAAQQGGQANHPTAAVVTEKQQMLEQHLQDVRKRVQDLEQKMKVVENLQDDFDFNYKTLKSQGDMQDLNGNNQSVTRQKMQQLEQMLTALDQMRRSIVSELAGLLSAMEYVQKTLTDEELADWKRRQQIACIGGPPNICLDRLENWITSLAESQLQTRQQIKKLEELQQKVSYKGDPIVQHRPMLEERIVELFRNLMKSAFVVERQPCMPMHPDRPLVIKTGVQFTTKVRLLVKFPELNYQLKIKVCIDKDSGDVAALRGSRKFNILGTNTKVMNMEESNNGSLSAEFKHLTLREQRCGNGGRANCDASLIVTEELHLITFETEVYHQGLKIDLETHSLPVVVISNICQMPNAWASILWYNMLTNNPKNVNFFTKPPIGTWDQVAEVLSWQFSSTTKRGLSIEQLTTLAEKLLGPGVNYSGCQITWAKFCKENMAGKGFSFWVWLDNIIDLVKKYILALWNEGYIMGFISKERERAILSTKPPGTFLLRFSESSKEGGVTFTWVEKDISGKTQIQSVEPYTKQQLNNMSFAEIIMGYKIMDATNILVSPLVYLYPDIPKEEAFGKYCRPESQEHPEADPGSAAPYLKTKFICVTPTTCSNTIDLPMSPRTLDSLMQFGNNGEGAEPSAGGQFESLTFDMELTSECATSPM
# Nuclear factor erythroid 2-related factor 2 (Homo sapiens), sequence (Q16236 whole entry, looked up): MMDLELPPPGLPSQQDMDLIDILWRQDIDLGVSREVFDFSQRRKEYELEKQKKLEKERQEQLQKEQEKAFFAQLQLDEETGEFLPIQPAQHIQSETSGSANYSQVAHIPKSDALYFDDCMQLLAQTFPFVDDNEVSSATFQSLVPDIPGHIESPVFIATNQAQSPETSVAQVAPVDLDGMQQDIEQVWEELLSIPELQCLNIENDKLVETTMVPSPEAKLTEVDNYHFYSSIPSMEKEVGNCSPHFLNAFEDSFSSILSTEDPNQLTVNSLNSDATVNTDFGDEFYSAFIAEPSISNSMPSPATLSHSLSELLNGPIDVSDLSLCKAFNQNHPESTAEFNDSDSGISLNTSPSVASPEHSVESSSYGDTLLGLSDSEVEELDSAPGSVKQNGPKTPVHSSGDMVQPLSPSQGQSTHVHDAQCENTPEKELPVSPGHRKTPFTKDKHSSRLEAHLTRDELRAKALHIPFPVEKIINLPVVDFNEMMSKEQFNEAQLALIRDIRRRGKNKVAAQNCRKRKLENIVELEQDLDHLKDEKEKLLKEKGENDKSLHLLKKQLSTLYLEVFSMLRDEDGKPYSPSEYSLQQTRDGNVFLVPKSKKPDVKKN
smiles,measurement,setting,value
Clc1cc(Cl)c(Cl)cc1Cl,outcome,[1],inactive
same,outcome,[2],inactive
same,outcome,[3],inactive
same,outcome,[4],inactive
same,outcome,[5],inactive
same,outcome,[6],inactive
same,outcome,[7],inactive
same,outcome,[8],inactive
same,outcome,[9],inactive
same,outcome,[10],inactive
same,outcome,[11],inactive
same,outcome,[12],inactive
same,outcome,[13],inactive
same,outcome,[14],inactive
same,outcome,[15],inactive
same,outcome,[16],inactive
same,outcome,[17],inactive
same,outcome,[18],inactive
Cc1cccc(Nc2cc(Cl)nc(SCC(=O)O)n2)c1C,outcome,[1],inactive
same,outcome,[2],inactive
same,outcome,[3],inactive
same,outcome,[4],inactive
same,outcome,[5],inactive
same,outcome,[6],inactive
same,outcome,[7],inactive
same,outcome,"TIMP1, TIMP1 (gene 7076)",inactive
same,outcome,[8],inactive
same,outcome,[9],inactive
same,outcome,[10],inactive
same,AC50,[11],50 µM (active)
same,outcome,[13],inactive
same,outcome,[14],inactive
same,outcome,[19],inactive
same,outcome,[18],inactive
O=c1[nH]cc(F)c(=O)[nH]1,outcome,[1],inactive
same,outcome,[2],inactive
same,outcome,[3],inactive
same,outcome,[4],inactive
same,outcome,[5],inactive
same,outcome,[6],inactive
same,outcome,[7],inactive
same,outcome,[8],inactive
same,AC50,[9],51 µM (active)
same,outcome,[10],inactive
same,outcome,[11],inactive
same,outcome,[12],inactive
same,outcome,[13],inactive
same,outcome,[14],inactive
same,outcome,[15],inactive
same,AC50,[16],1.34 µM (active) and 1.39 µM (active)
same,outcome,[16],inactive
same,AC50,[19],2.4 µM (active) and 1.97 µM (active) and 4.59 µM (active)
same,AC50,[17],882 nM (active) and 2.38 µM (active)
same,outcome,[17],inactive
same,AC50,[18],2.99 µM (active) and 2.3 µM (active) and 5.29 µM (active)
Cc1ccc2ncccc2c1,outcome,[1],inactive
same,outcome,[2],inactive
same,outcome,[3],inactive
same,outcome,[4],inactive
same,outcome,[5],inactive
same,outcome,[6],inactive
same,outcome,[7],inactive
same,outcome,[8],inactive
same,outcome,[9],inactive
same,outcome,[10],inactive
same,outcome,[11],inactive
same,outcome,[13],inactive
same,outcome,[14],inactive
same,outcome,[15],inactive
same,outcome,[19],inactive
same,outcome,[18],inactive
Cc1cc(NC(=O)C(=O)O)cc(C)c1Oc1ccc(O)c2c1CCC2,outcome,[1],inactive
same,outcome,[2],inactive
same,outcome,[3],inactive
same,AC50,[4],50 µM (active)
same,AC50,[5],0.526 µM (active)
same,outcome,[6],inactive
same,outcome,[7],inactive
same,outcome,[8],inactive
same,outcome,[9],inactive
same,outcome,[10],inactive
same,outcome,[11],inactive
same,outcome,[13],inactive
same,outcome,[14],inactive
same,outcome,[19],inactive
same,outcome,[18],inactive
CC(=O)Oc1ccccc1C(=O)O,outcome,[1],inactive
same,outcome,[2],inactive
same,outcome,[3],inactive
same,outcome,[4],inactive
same,outcome,[5],inactive
same,outcome,[6],inactive
same,outcome,[7],inactive
same,outcome,[8],inactive
same,outcome,[10],inactive
same,outcome,[11],inactive
same,outcome,[12],inactive
same,outcome,[13],inactive
same,outcome,[14],inactive
same,outcome,[16],inactive
same,outcome,[19],inactive
same,outcome,[17],inactive
same,outcome,[18],inactive
Cc1cccc(C)c1O,outcome,[1],inactive
same,outcome,[2],inactive
same,outcome,[3],inactive
same,outcome,[4],inactive
same,outcome,[5],inactive
same,outcome,[6],inactive
same,outcome,[7],inactive
same,outcome,[8],inactive
same,outcome,[9],inactive
same,outcome,[10],inactive
same,outcome,[11],inactive
same,outcome,[13],inactive
same,outcome,[14],inactive
same,outcome,[15],inactive
same,outcome,[16],inactive
same,outcome,[19],inactive
same,outcome,[17],inactive
same,outcome,[18],inactive
CCCCCCCCCCC,outcome,[1],inactive
same,outcome,[2],inactive
same,outcome,[3],inactive
same,outcome,[4],inactive
same,outcome,[5],inactive
same,outcome,[6],inactive
same,outcome,[7],inactive
same,outcome,[8],inactive
same,outcome,[9],inactive
same,outcome,[10],inactive
same,outcome,[11],inactive
same,outcome,[13],inactive
same,outcome,[14],inactive
same,outcome,[15],inactive
same,outcome,[16],inactive
same,outcome,[19],inactive
same,outcome,[18],inactive
